PubChem BioAssay (NCI)
Several values for one entry are separate records, joined by “and”; a condition that tells them apart may be missing. Identical values can stand only once. This is part of a sample that, as a whole, favours compounds with a hit. Of some 83,000 tested, about 20% had one in any assay.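 96-well plates, one dose, 48 hours. Percent growth reported; active if below 10.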 Activity calls are given as the source filed them.

Legend:
Assay in all cases: NCI-60 one-dose screen, 48 h (100 = growth as untreated, 0 = no growth, -100 = all killed)
Conditions in all cases: 10 µM unless noted
[1] = tested on: HCT-15 colon
[2] = tested on: HT29 colon
[3] = tested on: SNB-75 CNS
[4] = tested on: U251 CNS
[5] = tested on: PC-3 prostate
[6] = tested on: SK-MEL-5 melanoma
[7] = tested on: UACC-62 melanoma
[8] = tested on: LOX IMVI melanoma
[9] = tested on: SK-MEL-28 melanoma
[10] = tested on: SK-MEL-2 melanoma
[11] = tested on: SN12C renal
[12] = tested on: UO-31 renal
[13] = tested on: TK-10 renal
[14] = tested on: CAKI-1 renal
[15] = tested on: A498 renal
[16] = tested on: CCRF-CEM leukemia
[17] = tested on: MOLT-4 leukemia
[18] = tested on: EKVX NSCLC
[19] = tested on: ACHN renal

Measured: growth

O=C(O)Cc1cc(=O)[nH]n(-c2ccccc2)c1=O
inactive: [1] 107% | [2] 103% | [3] 91.3% | [4] 99.9% | [5] 94% | [6] 107% | [7] 101% | [8] 100% | [9] 110% | [10] 116% | [11] 97.9% | [12] 101% | [13] 102% | [14] 83.5% | [15] 97.6% | [16] 112% | [17] 88.3%

Nc1c(Cl)cc2c(c1Br)C(=O)c1ccccc1C2=O
inactive: [1] 88.9% | [2] 100% | [3] 94.2% | [4] 95.8% | [5] 97.7% | [6] 89.4% | [7] 77% | [8] 94.2% | [9] 113% | [10] 103% | [18] 60.2% | [11] 87.3% | [12] 63.2% | [13] 108% | [19] 73% | [14] 82.3% | [15] 110% | [16] 96.2% | [17] 87.8%

N#Cc1c[nH]n2ccnc12
inactive: [1] 104% | [2] 91.2% | [3] 103% | [4] 92.4% | [5] 97.9% | [6] 115% | [7] 106% | [8] 96.1% | [9] 107% | [10] 105% | [18] 90.3% | [11] 99.8% | [12] 94.7% | [13] 103% | [14] 104% | [15] 117% | [16] 109% | [17] 109%

O=C(c1ccncc1)c1c(Cc2ccccc2)ccc2ccccc12
inactive: [1] 91.5% | [2] 84.9% | [3] 90.4% | [4] 88.8% | [5] 83% | [6] 80.1% | [7] 66.3% | [8] 90.8% | [9] 90.2% | [10] 69.7% | [18] 66.5% | [11] 90.6% | [12] 64.5% | [13] 107% | [19] 93.8% | [14] 73.8% | [15] 104% | [16] 103% | [17] 94.6%

NCCCCCC(=O)O
inactive: [1] 103% [middle of 4 runs] | [2] 100% [middle of 4 runs] | [3] 93.6% [middle of 4 runs] | [4] 107% and 104% and 91.4% | [5] 106% [middle of 4 runs] | [6] 108% and 109% and 110% | [7] 112% [middle of 4 runs] | [8] 100% [middle of 4 runs] | [9] 112% and 109% and 119% | [10] 110% [middle of 4 runs] | [18] 109% [middle of 4 runs] | [11] 107% [middle of 4 runs] | [12] 89.3% [middle of 4 runs] | [13] 115% and 104% and 98.9% | [19] 103% [middle of 4 runs] | [14] 94% [middle of 4 runs] | [16] 101% and 90.4% and 108% | [17] 105% and 88.6% and 108%

CN1C2C=CC(=O)C1C1C(=O)N(c3ccccc3)C(=O)C12 (configuration not stated)
inactive: [1] 42% | [2] 48.8% | [3] 92.6% | [4] 62.1% | [5] 54.8% | [6] 92% | [7] 84.3% | [8] 38.7% | [9] 95.4% | [10] 46.2% | [18] 106% | [11] 60.2% | [12] 53.9% | [13] 78.9% | [19] 63.9% | [14] 28% | [15] 106% | [16] 50.5% | [17] 74.4%

Cc1cc(O)c(C(C)C)cc1N=O
inactive: [1] 94.3% and 98.9% | [2] 114% and 94.1% | [3] 96.7% | [5] 109% and 97.6% | [6] 99.6% and 104% | [7] 99.7% and 103% | [8] 88.5% and 99.5% | [9] 110% and 113% | [10] 103% and 111% | [11] 95.7% and 105% | [12] 106% and 92.5% | [13] 101% and 99.7% | [19] 95% and 91.5% | [14] 104% and 107% | [15] 94.8% and 95.5% | [16] 90.3% | [17] 98.1%
